This note sets out measurements from PubChem BioAssay (NCATS).

The nature of experiment [1]: AP1 Signaling Pathway (AID 357; active means well fitted curve in either direction with a large enough effect, not every such curve was filed as active;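 further: ME-180 reporter cells stimulated with EGF at its EC50 level; on the % scale 0 is the no-effect control and ±100 the full control effect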). The essentials: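 Titration-series screen for positive or negative modulators of EC50 EGF-induced signaling in ME-180 cells carrying an AP-1-driven beta-lactamase reporter. After 5 hours at 37 degrees Celsius, CCF4 460nm/530nm emission ratio gave %Activity; AC50 values derived.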
Experiment [2] is described as follows: NFAT Signaling Pathway (AID 444; active means well fitted curve in either direction with a large enough effect, not every such curve was filed as active;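 further: carbachol stimulus at about its EC50 of 1 µM final; on the % scale 0 is the no-effect control and ±100 the full control effect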). The note with it: Jurkat NFAT-bla M1, carbachol, beta-lactamase ratio, 5 h; at 38 µM (top of the series). The essentials:
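Jurkat cells carrying an NFAT-driven β-lactamase reporter and co-transfected muscarinic M1 receptor were treated with compound plus carbachol (1 uM final, an EC50 level) for 5 h at 37 °C. CCF4 loading followed for 1 h at RT; 460/530 nm ratio gave %activity.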

For experiment [3], the target named is Mitogen-activated protein kinase 10 (Mus musculus) (UniProt Q61831). Nature of the experiment: JNK3 AlphaScreen Assay (AID 530; active means well fitted curve in either direction with a large enough effect, not every such curve was filed as active;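 further: kinase came from lysate of stimulated human HepG2 cells; signal reports phosphorylation of biotinylated GST-cJun 1-79 at Ser73 with 10 µM ATP; on the % scale 0 is the no-effect control and ±100 the full control effect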). The essentials: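 Biotinylated GST-cJun(1-79) served as substrate for JNK3 in HepG2 lysates stimulated with IL-1beta and TNF-alpha. ATP was 10 uM final, pH 7.6. Ser73 phosphorylation was quantified by AlphaScreen (680 nm excitation).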

The target in experiment [4] is 3',5'-cyclic-AMP phosphodiesterase 4B (Homo sapiens) (UniProt Q07343). Put plainly: qHTS Assay for Inhibitors of PDE-IV (AID 607; active means well fitted activation curve with a large enough effect in the main read-out, with a control signal flat, not every such curve was filed as active; further: % of control where 0% means no effect). The essentials:
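HEK293 ACTOne cells with CNG channel (1000/well), endogenous PDE4; membrane potential dye, compounds up to 22.9 uM final. Fluorescence Ex 535/Em 590; RO 20-1724 (100 uM final) as reference.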

For experiment [5], the target named is Guanine nucleotide-binding protein G(i) subunit alpha-1 (Homo sapiens) (UniProt P63096). Nature of the experiment: qHTS Assay for Inhibitors of RGS12 GoLoco Motif Activity (Green Fluorophore) (AID 879).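 Further: 0% = labeled peptide with Gαi1 and full inhibition = labeled peptide alone without protein; negative values mean loss of peptide binding seen as reduced polarization.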 The essentials:
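A drop in FITC polarization marked displacement of the FITC-tagged RGS12 GoLoco peptide (10 nM) from Gαi1 (50 nM). Compounds were incubated 10 min at room temperature in Tris pH 7.5 buffer containing 150 mM NaCl, 0.1 mM GDP and 0.05% NP40; unlabeled peptide titration served as control.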
On the technique in general: In qHTS, concentration-response curves come from the screen itself.

Experiment [6] deals with Pyruvate kinase (Leishmania mexicana) (UniProt Q27686). Nature of the experiment: qHTS Validation Assay for Inhibitors of Leishmania Mexicana Pyruvate Kinase (AID 945).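 Further: 0% = DMSO only neutral control wells.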 The gist of the method: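 LmPYK E451W 0.2 nM; 0.5 mM PEP, 0.1 mM ADP, 7 mM MgCl2, 50 mM KCl, imidazole pH 7.2, 0.01% Tween 20, 0.05% BSA; 1 h RT; PKLight luminescence; DMSO-normalized.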
Chain of Pyruvate kinase (Leishmania mexicana) (Q27686 2-499 E452W): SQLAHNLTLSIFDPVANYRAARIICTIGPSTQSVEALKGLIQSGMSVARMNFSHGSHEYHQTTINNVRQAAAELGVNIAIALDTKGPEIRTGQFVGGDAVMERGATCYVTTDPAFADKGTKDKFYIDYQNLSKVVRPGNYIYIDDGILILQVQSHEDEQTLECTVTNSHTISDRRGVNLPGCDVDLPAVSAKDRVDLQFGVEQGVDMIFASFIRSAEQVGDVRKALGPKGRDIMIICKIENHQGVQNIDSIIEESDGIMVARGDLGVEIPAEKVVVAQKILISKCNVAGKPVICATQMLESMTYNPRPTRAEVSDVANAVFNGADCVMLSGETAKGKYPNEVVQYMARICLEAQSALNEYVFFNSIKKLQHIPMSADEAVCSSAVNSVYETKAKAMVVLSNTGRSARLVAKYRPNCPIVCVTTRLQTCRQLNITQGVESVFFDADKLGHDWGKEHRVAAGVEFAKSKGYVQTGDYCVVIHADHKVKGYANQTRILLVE
Experiment [7] deals with Alpha-galactosidase (Coffea arabica) (UniProt Q42656). Put plainly: Counterscreen for Glucocerebrosidase Inhibitors: qHTS Assay for Coffee Bean alpha-Galactosidase at pH 4.5 (AID 957).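 Further: plate controls were enzyme alone for no effect and no enzyme for full effect.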 The essentials:
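Quantitative HTS of compounds (0.7 nM to 77 uM) against coffee bean alpha-galactosidase at pH 4.5, measuring 4-methylumbelliferone fluorescence released from 80 uM substrate.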
(In general: Counterscreens check selectivity or assay interference.)

The target in experiment [8] is Alpha-galactosidase A (Homo sapiens) (UniProt P06280). Nature of the experiment: Counterscreen for Glucocerebrosidase Inhibitors: qHTS Assay for Human alpha-Galactosidase at pH 4.5 (AID 992). Further: 0% is about no effect. The essentials:
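Steps: enzyme (2 nM final), then compound across 0.7 nM to 77 uM, then 80 uM fluorogenic galactopyranoside substrate; incubate 20 min at room temperature; quench at pH 10; measure fluorescence at 365/440 nm.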

In experiment [9] the target is DNA dC->dU-editing enzyme APOBEC-3G (Homo sapiens) (UniProt Q9HC16). Nature of the experiment: qHTS for inhibitors of Vif-A3G interactions: Validation (AID 588379). Further: 0% is about no effect. The gist of the method: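 Yellow fluorescence (Ex 488, Em 500-530) of Vif-coexpressing HeLa A3G-eYFP cells, scanned by Acumen cytometer, reports blocked A3G degradation. Cells plated at 700/well overnight at 37 deg C before compound addition, then a further overnight compound incubation at 37 deg C.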
Chain of DNA dC->dU-editing enzyme APOBEC-3G (Homo sapiens) (Q9HC16 whole entry, looked up): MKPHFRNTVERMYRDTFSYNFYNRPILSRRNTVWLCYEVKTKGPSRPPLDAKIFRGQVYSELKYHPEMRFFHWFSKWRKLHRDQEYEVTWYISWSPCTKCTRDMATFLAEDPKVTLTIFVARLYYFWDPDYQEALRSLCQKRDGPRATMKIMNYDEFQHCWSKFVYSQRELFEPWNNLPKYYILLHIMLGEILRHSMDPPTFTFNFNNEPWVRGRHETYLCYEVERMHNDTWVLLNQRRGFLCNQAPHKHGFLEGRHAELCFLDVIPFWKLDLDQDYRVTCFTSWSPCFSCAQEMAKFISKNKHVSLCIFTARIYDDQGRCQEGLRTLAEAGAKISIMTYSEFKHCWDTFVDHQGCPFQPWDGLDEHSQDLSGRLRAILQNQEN

In experiment [10] the test system is Zika virus NS2B-NS3 protease. Put plainly: Primary screen GU AMC qHTS for Zika virus inhibitors (AID 1347154). Further: nearly all actives have a fitted effect of over 70% in size. Further: potency means the concentration at half of the fitted maximal effect.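 On activity change, negative = inhibition: 0% = no-inhibitor control and -100% = no-enzyme control.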 The essentials: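 Unlinked Zika NS2B hydrophilic domain/NS3 protease domain noncovalent complex (25 nM final) in 10 mM Tris-HCl pH 8.0, 0.01% Tween 20, with AMC peptide substrate. Fluorescence (ex 340, em 450 nm) change over 15 min, room temperature; percent inhibition fitted to 4-parameter Hill equation.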

Experiment [11] can be described thus: Primary qHTS for small molecule stabilizers of the endoplasmic reticulum resident proteome: Secreted ER Calcium Modulated Protein (SERCaMP) assay (AID 1508630). Further: on the % scale 0 is the no-effect control and ±100 the full control effect. The essentials:
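The SH-SY5Y reporter protocol was run at 3 concentrations up to 38.3 uM (primary) or 11 concentrations (follow-up): 16 h compound, 100 nM thapsigargin for 4 h, then extracellular luciferase luminescence.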

Experiment [12] concerns the target Cytochrome P450 3A4 (Homo sapiens) (UniProt P08684). Nature of the experiment: qHTS Assay for Inhibitors and Substrates of Cytochrome P450 3A4 (AID 884). Further: nearly all actives have a fitted effect of over 50% in size. Further: potency means the concentration at half of the fitted maximal effect. The essentials:
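Luminescent readout of luciferin produced by CYP3A4 (20 nM) dealkylation of Luciferin-PPXE, 25 uM (its KM). NADPH-driven reaction ran 60 min at RT after 10 min compound preincubation; data scaled to 57 uM ketoconazole as 100% inhibition.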

Experiment [13] has the same target. Nature of the experiment: qHTS Assay for Activators of Cytochrome P450 3A4 (AID 885). Further: nearly all actives have a fitted effect of over 65% in size. The gist of the method: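 Human CYP3A4 dealkylates Luciferin-PPXE to luciferin, which luciferase detection converts to light. Substrate was at its KM (25uM), buffer 200mM KPO4, reaction 60 min at RT.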
Experiment [14] deals with Glucocorticoid receptor (Homo sapiens) (UniProt P04150). Nature of the experiment: GR-GFP Redistribution (AID 450;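 active means compounds whose dose series gives a full or clear partial fitted curve of increased nuclear translocation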; further: potency means the concentration at half of the fitted maximal effect). The note with it: U2OS GR-GFP nuclear translocation, laser cytometry, 2 h.
Chain of Glucocorticoid receptor (Homo sapiens) (P04150 whole entry, looked up, the tested form may be a part): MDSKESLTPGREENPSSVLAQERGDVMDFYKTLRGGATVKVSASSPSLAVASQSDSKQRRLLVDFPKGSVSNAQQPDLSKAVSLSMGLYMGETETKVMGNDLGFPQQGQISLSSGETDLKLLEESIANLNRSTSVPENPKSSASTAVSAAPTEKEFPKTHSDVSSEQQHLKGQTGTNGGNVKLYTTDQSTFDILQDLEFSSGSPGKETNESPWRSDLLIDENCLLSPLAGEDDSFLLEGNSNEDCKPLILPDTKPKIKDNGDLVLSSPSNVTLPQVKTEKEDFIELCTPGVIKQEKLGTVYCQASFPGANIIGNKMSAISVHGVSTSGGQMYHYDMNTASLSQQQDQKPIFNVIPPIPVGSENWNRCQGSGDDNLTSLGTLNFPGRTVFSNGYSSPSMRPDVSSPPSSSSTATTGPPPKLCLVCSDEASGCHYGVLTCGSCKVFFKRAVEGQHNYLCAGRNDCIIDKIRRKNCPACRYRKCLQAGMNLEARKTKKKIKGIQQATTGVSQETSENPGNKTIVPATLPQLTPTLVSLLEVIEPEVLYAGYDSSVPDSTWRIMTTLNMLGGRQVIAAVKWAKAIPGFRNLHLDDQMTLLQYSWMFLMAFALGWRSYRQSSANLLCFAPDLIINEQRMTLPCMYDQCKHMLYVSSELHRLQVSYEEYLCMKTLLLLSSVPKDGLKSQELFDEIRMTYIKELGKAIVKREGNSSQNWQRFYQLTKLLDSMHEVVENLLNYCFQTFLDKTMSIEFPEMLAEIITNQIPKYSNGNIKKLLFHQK
Experiment [15] shares this target. Nature of the experiment: GR-EFC Redistribution (AID 451; calls by dose curve; further: potency means the concentration at half of the fitted maximal effect). To be noted: CHO-K1 GR-EFC translocation, beta-gal luminescence, 2 h. The essentials: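 CHO-K1 cells stably expressing nuclear-localized β-gal enzyme acceptor and GR fused C-terminally to the enzyme donor fragment; ligand-driven nuclear translocation restores β-gal by complementation. Compounds titrated up to 46 uM final, 2 h at 37 °C; luminescence read.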

For experiment [16], the target named is Ubiquitin carboxyl-terminal hydrolase 1 (Homo sapiens) (UniProt O94782). Put plainly: Inhibitors of USP1/UAF1: Pilot qHTS (AID 504865).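 Further: rhodamine fluorescence freed from ubiquitin-rhodamine substrate followed over time; top concentration of the series differs between compounds; on the % scale 0 is the no-effect control and ±100 the full control effect; nearly all actives have a fitted effect of over 35% in size.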 The essentials: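 Deubiquitinase activity followed as kinetic rhodamine fluorescence release from 150 nM Ub-Rho. 1 nM USP1/UAF1 with compound, after 15 min room-temperature preincubation, in HEPES pH 7.8 buffer containing TCEP, EDTA, BSA and Tween-20.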
Chain of Ubiquitin carboxyl-terminal hydrolase 1 (Homo sapiens) (O94782 whole entry, looked up): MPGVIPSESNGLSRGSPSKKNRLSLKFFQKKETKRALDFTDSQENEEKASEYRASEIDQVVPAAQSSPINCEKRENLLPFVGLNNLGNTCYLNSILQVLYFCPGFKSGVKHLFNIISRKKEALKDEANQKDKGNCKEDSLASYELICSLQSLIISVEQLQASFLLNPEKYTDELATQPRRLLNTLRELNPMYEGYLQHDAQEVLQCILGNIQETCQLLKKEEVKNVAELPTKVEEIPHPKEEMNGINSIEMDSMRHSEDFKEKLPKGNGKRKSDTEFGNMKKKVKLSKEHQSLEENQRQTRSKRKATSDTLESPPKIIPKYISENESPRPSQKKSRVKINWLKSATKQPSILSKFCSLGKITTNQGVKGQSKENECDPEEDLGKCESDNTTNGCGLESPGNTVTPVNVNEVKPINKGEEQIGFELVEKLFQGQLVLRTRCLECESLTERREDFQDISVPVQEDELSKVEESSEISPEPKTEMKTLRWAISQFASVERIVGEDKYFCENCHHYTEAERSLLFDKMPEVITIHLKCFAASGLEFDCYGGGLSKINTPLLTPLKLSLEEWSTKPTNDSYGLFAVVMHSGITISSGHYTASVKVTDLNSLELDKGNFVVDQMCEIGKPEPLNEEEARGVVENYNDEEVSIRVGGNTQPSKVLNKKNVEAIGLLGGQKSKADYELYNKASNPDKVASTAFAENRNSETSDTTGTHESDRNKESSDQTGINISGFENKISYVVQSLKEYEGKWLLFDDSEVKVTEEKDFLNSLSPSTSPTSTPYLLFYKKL

Experiment [17] is described as follows: Stat Signaling Pathway (AID 446; active means well fitted curve in either direction with a large enough effect, not every such curve was filed as active). The gist of the method:
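Normalization used AC90 stimulation (300 pM IL-6) and AC90 inhibition (125 nM pan-JAK inhibitor at 40 pM IL-6). The underlying signal is SIE-driven beta-lactamase in ME-180 cells after 5 h IL-6 exposure with compound.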

Experiment [18] concerns the target Cytochrome P450 2D6 (Homo sapiens) (UniProt P10635). Nature of the experiment: qHTS Assay for Inhibitors and Substrates of Cytochrome P450 2D6 (AID 891). Further: nearly all actives have a fitted effect of over 60% in size. Further: potency means the concentration at half of the fitted maximal effect. The gist of the method: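 Luminescent read-out of luciferin formed by 5 nM human CYP2D6 demethylating 30 uM Luciferin-ME EGE (Km level) over 60 min at room temperature after NADPH regeneration addition. Data normalized to full inhibition by 1.43 uM quinidine.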

Experiment [19] has as its target Cytochrome P450 1A2 (Homo sapiens) (UniProt P05177). Put plainly: p450-cyp1a2 (AID 410; calls by dose curve; further: potency means the concentration at half of the fitted maximal effect;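 on activity change, negative = inhibition: -100% = full effect of reference inhibitor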). The gist of the method:
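Read-out is luminescence from luciferin produced by CYP1A2 demethylation of Luciferin-ME (100uM, at Km). Detection reagent stopped the 60 min NADPH-dependent reaction; signals were normalized to 57 uM furafylline.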

Values without a mark were called inactive. Inconclusive results are not listed. Active and inactive are the calls of the source. Unless noted, the call rests on the fitted dose curve; in most records, active means well fitted curve in the direction sought with a large enough effect; inconclusive means small, poorly fitted or top-dose-only effect, or another doubt; inactive means no such curve, though single readings can be large; an effect the other way counts as inactive or inconclusive.

Chain of Cytochrome P450 2D6 (Homo sapiens) (P10635 whole entry, looked up): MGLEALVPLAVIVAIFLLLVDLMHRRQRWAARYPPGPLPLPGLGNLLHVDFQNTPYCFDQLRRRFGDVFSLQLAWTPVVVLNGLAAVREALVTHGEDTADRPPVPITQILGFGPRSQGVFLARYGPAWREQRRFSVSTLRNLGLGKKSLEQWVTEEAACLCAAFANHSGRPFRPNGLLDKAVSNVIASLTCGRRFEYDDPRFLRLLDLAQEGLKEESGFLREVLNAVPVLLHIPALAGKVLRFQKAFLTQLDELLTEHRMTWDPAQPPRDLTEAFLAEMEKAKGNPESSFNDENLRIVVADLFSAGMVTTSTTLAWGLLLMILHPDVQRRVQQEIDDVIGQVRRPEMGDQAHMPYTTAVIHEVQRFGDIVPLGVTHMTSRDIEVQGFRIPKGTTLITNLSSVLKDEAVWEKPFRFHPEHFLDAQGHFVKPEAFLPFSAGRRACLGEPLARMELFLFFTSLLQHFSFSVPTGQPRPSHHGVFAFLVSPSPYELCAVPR
Chain of 3',5'-cyclic-AMP phosphodiesterase 4B (Homo sapiens) (Q07343 whole entry, looked up): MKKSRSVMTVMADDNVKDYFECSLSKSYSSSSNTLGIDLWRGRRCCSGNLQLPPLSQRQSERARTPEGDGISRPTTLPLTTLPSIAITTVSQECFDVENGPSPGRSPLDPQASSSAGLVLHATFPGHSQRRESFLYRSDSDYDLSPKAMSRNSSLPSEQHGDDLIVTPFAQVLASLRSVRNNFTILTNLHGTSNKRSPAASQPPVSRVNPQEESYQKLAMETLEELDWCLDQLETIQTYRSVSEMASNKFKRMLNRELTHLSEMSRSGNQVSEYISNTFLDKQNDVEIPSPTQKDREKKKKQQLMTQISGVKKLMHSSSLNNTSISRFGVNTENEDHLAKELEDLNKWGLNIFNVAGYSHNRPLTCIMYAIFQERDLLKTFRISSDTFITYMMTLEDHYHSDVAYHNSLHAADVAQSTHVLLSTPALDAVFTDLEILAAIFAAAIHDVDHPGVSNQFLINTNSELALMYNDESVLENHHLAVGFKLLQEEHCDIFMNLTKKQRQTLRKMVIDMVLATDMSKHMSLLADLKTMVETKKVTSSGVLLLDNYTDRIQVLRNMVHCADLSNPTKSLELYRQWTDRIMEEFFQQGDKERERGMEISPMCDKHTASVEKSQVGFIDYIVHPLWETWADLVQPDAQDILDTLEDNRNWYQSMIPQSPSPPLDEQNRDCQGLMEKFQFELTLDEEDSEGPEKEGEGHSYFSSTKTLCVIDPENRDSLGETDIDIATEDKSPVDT
Chain of Cytochrome P450 3A4 (Homo sapiens) (P08684 whole entry, looked up): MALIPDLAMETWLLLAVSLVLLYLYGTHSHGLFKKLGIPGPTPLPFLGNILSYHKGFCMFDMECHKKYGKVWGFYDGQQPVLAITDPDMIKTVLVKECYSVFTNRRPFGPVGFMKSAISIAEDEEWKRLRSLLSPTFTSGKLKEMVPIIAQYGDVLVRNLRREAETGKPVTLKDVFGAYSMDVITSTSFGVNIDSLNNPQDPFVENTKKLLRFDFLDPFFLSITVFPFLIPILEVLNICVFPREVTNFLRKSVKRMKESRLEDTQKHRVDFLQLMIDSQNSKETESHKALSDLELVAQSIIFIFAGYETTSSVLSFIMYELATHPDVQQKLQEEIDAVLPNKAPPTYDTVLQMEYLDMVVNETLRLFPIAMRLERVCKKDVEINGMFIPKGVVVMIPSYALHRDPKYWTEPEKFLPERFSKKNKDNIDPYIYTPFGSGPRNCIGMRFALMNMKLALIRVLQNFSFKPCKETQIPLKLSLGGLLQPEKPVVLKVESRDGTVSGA
Chain of Guanine nucleotide-binding protein G(i) subunit alpha-1 (Homo sapiens) (P63096 whole entry, looked up): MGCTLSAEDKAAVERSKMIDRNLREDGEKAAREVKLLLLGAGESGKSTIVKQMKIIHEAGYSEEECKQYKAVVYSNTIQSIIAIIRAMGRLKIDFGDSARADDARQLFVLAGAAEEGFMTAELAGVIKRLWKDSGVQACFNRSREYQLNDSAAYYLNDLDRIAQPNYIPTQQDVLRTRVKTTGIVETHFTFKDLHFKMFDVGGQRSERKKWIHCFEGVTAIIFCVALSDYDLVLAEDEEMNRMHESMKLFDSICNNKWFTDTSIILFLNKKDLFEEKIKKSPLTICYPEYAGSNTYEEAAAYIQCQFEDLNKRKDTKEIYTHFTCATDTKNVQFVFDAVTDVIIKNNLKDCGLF
Chain of Alpha-galactosidase A (Homo sapiens) (P06280 whole entry, looked up): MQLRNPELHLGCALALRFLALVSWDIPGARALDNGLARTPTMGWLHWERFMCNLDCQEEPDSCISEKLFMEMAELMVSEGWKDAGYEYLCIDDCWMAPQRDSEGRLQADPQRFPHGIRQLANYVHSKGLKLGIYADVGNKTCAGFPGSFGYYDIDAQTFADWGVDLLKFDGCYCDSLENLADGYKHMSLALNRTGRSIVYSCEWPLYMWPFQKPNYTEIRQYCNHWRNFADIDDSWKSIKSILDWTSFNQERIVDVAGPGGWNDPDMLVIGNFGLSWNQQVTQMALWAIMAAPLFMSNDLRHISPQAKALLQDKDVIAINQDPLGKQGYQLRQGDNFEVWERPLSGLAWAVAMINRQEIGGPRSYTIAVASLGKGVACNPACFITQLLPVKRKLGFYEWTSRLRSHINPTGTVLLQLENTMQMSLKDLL

Regarding `CC[C@]1(C2=NCCN2)Cc2ccccc2O1`, the compound was classed as inactive in experiment [1], in experiment [3], in [5], in experiment [6], in experiment [7] and in experiment [8]. Besides, the activity change, negative = inhibition in experiment [2] was -18.1%. Moreover, the Potency entry in experiment [4], in [9], in experiment [10] and in experiment [11] was “inactive” in each case.

Consider `N#CC(C#N)=NNc1ccc(OC(F)(F)F)cc1`, for which the Potency in experiment [12] was 5.01 µM (active). Besides, the Potency result in experiment [13], in experiment [10] and in [11] was “inactive” throughout.

In the case of `CC(=O)O[C@@H]1CN2CCC1CC2`, the Potency in [14] and in experiment [15] was over 46 µM throughout. In addition, the Potency entry in experiment [4], in [16], in experiment [9], in [10] and in [11] was “inactive” throughout.

For `COc1ccc(CNC(=O)/C=C\c2ccc3[nH]cc(CCN(C)C)c3c2)cc1`, the call in experiment [1], in experiment [17], in [3], in experiment [5], in [6] and in experiment [7] was inactive. Moreover, the result in experiment [8] was inactive. In addition, the activity change, negative = inhibition in experiment [2] is -13.5%. For the same compound, the Potency in experiment [14] and in experiment [15] was over 46 µM each time. For the same compound, the Potency entry in [4], in experiment [13], in experiment [18], in experiment [16], in experiment [9] and in experiment [10] was “inactive” in each case. Besides, the Potency entry in [11] was “inactive”.

Consider `CC[C@@H](CO)NC(=O)[C@H]1C=C2c3cccc4[nH]cc(c34)C[C@H]2N(C)C1`, for which the Potency was over 46 µM in experiment [14], over 46 µM in experiment [15] and 29.9 µM (active) in experiment [10]. In addition, the Potency entry in experiment [4], in [9] and in experiment [11] was “inactive” each time.

As for `CCOC(=O)c1ncn2c1CN(C)C(=O)c1cc(N=[N+]=[N-])ccc1-2`, the Potency result in experiment [12], in experiment [10] and in [11] was “inactive” throughout.

`C[C@@H]1O[C@H](O[C@@H]2C[C@@H](O)[C@]3(CO)[C@H]4[C@H](O)C[C@]5(C)[C@@H](C6=CC(=O)OC6)CC[C@@]5(O)[C@@H]4CC[C@]3(O)C2)[C@@H](O)[C@H](O)[C@H]1O`: in experiment [3], the compound was classed as inactive. Besides, the Potency in experiment [18] is 0.0501 µM (active). In addition, the Potency result in experiment [16], in [9], in experiment [10] and in experiment [11] was “inactive” in each case.

Take `NCCCP(=O)(O)CC1CCCCC1`: the Potency in [14] and in experiment [15] was over 46 µM throughout. The result in experiment [3] was inactive. For the same compound, the Potency entry in [4], in [16], in experiment [9], in experiment [10] and in experiment [11] was “inactive” throughout.

For the compound `COC(=O)CN1CN(c2ccccc2)C2(CCN(Cc3ccc4ccccc4c3)CC2)C1=O`, the Potency entry in experiment [19], in experiment [4], in experiment [13], in [9], in experiment [10] and in experiment [11] was “inactive” in each case. Also, the Potency in experiment [14] and in experiment [15] was over 46 µM each time. Besides, the compound was classed as inactive in [3].

As for `CC(C)(c1ccc(OCC2CO2)cc1)c1ccc(OCC2CO2)cc1` (stereo not drawn), the Potency entry in [12], in [10] and in [11] was “inactive” each time.

Take `CS(=O)(=O)Nc1ccc(Cc2noc(-c3ccc4[nH]cc(CCN)c4c3)n2)cc1`: the Potency was 0.0316 µM (active) in [19], over 46 µM in [14], over 46 µM in experiment [15] and 0.126 µM (active) in experiment [18]. Moreover, the Potency result in experiment [13], in [16], in [9], in experiment [10] and in experiment [11] was “inactive” throughout.
